Reference: PubChem BioAssay AID651640 (Broad Institute, 2012)
Out of some 350,000 compounds screened, about 6,000 (1.7%) were called active. Roughly 5% stayed inconclusive and do not appear here. The entries come from a sample that favours actives as a whole. Unmarked numbers belong to inactive results. Cut-off read from the data, not from the text of the source: active = CPE inhibition above about 20% (passing the limit was not always enough); inconclusive = no clear call, values can overlap the other calls; tested in BHK-21 cells.

Experiment: protection of cells from dengue 2 killing – plate reader, single concentration, primary screen (AID 651640);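 note: 0% = median of neutral control wells and 100% = median of positive control wells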
Settings: DENV2-infected cells, cytopathic effect rescue, at 9.99 µM, hits give high values

Compared with `COc1ccc2c3c([nH]c2c1)[C@@H](CO)N(Cc1cc(F)ccc1F)CC31CN(C(=O)C2CCC2)C1`, `COc1ccc2c3c([nH]c2c1)[C@@H](CO)N(Cc1ccccc1F)CC31CN(C(=O)C2CC2)C1` is higher in CPE inhibition: -7.65% for the first, 2.19% for the second.

First: CCCNC(=O)N1CCC2(CC1)CN(Cc1ccccc1)[C@H](CO)c1[nH]c3cc(OC)ccc3c12
Second: CCC(=O)N1CC2(C1)CN(Cc1ccccc1Cl)[C@@H](CO)c1[nH]c3cc(OC)ccc3c12
The CPE inhibition of the first is higher: 8.24% for the first, 1.97% for the second.

Compared with `COc1ccc2c3c([nH]c2c1)[C@@H](CO)N(Cc1cccc(F)c1)CC31CN(CC2CC2)C1`, `CN(C)CC#Cc1ccc([C@H]2[C@H]3CN(C(=O)c4cccc(F)c4)CC(=O)N3[C@H]2CO)cc1` is lower in CPE inhibition: 2.63% for the first, 0.131% for the second.

Compared with `COCC(=O)Nc1ccc2c(c1)OC[C@@H](C)N(C(=O)c1ccncc1)C[C@@H](C)[C@@H](OC)CN(C)C2=O`, `CCC(=O)Nc1ccc2c(c1)C(=O)N(C)[C@@H]1CC[C@H](CC(=O)NCc3ccccc3)O[C@H]1CO2` is lower in CPE inhibition: 13.2% for the first, -3.19% for the second.

Compared with `O=C(NC[C@H]1CC[C@@H]2[C@@H](CN2S(=O)(=O)c2ccccc2F)O1)C1CCCCC1`, `O=C(NC[C@@H]1[C@@H](c2ccccc2)[C@H](CO)N1C(=O)Cc1cccnc1)C1CC1` is higher in CPE inhibition: -10.6% for the first, -4.58% for the second.

Going from `COCC#Cc1cnc2c(c1)C(=O)N([C@@H](C)CO)C[C@H](C)[C@@H](CN(C)Cc1ccccc1)O2` to `COCC(=O)N(C)C[C@@H]1Oc2ncc(C#C[C@H](C)O)cc2C(=O)N([C@@H](C)CO)C[C@@H]1C`, the CPE inhibition falls from 7.93% to -2.59%.

First: CCOc1ncccc1C(=O)Nc1ccc(S(=O)(=O)Nc2nc(C)cc(C)n2)cc1
Second: CCOc1ccc(C(=O)Nc2ccc(S(=O)(=O)Nc3cc(C)on3)cc2)cc1
The CPE inhibition of the first is lower: -5.45% for the first, 1.57% for the second.

Going from `CCN(CC(=O)NCc1cccs1)C(=O)c1cccc(S(=O)(=O)Nc2ccccc2OC)c1` to `CCOC(=O)C(Cc1ccccc1)NC(=O)CCC(=O)c1ccc(OC)cc1` (stereo unspecified), the CPE inhibition falls from 0.937% to -0.51%.

Compared with `COCC(=O)N[C@@H]1C[C@@H]2O[C@@H](CO)CC[C@@H]2O[C@@H]1CCc1ccc(-c2ccccc2)cc1`, `C[C@@H]1CN([C@H](C)CO)C(=O)c2cc(NC(=O)Nc3ccccc3)ccc2O[C@@H](C)CCCCO[C@H]1CN(C)Cc1ccc(C(F)(F)F)cc1` is lower in CPE inhibition: 14.8% for the first, -1.92% for the second.

Compared with `COc1ccc(OC)c(NC(=O)N[C@H](Cc2ccccc2)C(=O)NN)c1`, `COc1ccc(CN(C)C[C@@H]2Oc3ccc(NC(=O)Nc4ccc(OC)cc4)cc3C(=O)N([C@H](C)CO)C[C@H]2C)cc1` is higher in CPE inhibition: -9.79% for the first, -3.17% for the second.

Compared with `C[C@H]1CN([C@@H](C)CO)C(=O)c2cc(Br)cnc2O[C@@H]1CN(C)C(=O)c1ccccc1F`, `C[C@H](CO)N1C[C@H](C)[C@@H](CN(C)Cc2ccncc2)Oc2ccc(NC(=O)Nc3ccccc3)cc2C1=O` is higher in CPE inhibition: 2.37% for the first, 7.94% for the second.

First: CCc1ccc(OC(C)C(=O)Nc2ccc(S(=O)(=O)Nc3cc(C)on3)cc2)cc1 (stereo unspecified)
Second: C[C@H](CO)N1C[C@H](C)[C@H](CN(C)Cc2ccncc2)Oc2ccc(NC(=O)Nc3ccc(F)cc3)cc2C1=O
The CPE inhibition of the first is higher: 2.4% for the first, -10.5% for the second.

Compared with `C[C@H]1CCCCO[C@@H](CN(C)Cc2ccc(C(F)(F)F)cc2)[C@@H](C)CN([C@@H](C)CO)C(=O)c2cc(NC(=O)Nc3ccccc3)ccc2O1`, `C[C@@H]1CCCCO[C@@H](CN(C)Cc2ccc(C(=O)O)cc2)[C@H](C)CN([C@@H](C)CO)C(=O)c2cc(NC(=O)Nc3ccc(C(F)(F)F)cc3)ccc2O1` is higher in CPE inhibition: -2.84% for the first, 17.1% for the second.

Compared with `C[C@@H]1CCCCO[C@@H](CN(C)C(=O)Nc2ccc(C(F)(F)F)cc2)[C@H](C)CN([C@H](C)CO)C(=O)c2cc(NC(=O)c3ccccc3)ccc2O1`, `C[C@H](CO)N1C[C@H](C)[C@@H](CN(C)Cc2ccc3c(c2)OCO3)Oc2ccc(NC(=O)Nc3ccc(F)cc3)cc2C1=O` is lower in CPE inhibition: 4.25% for the first, -6.58% for the second.

With `CCC(=O)N1CC2(C1)CN(Cc1cc(F)ccc1F)[C@@H](CO)c1[nH]c3cc(OC)ccc3c12` the CPE inhibition was 47.6% (active).
For `CCOc1ncccc1C(=O)NNC(=O)c1cccc(S(=O)(=O)Nc2ccccc2OC)c1`, the CPE inhibition was 23.7% (active).
With `COc1cc([C@H](Cc2ccccc2)NC(C)=O)oc(=O)c1` the CPE inhibition was 23.5% (active).
With `Cc1cc(NS(=O)(=O)c2ccc(NC(=S)NC(=O)c3ccc(F)cc3Cl)cc2)no1` the CPE inhibition was 78.9% (active).
With `COc1ccc(NC(=O)Nc2ccc3c(c2)C(=O)N([C@@H](C)CO)C[C@H](C)[C@@H](CN(C)Cc2ccc4c(c2)OCO4)O3)cc1` the CPE inhibition was 31.5% (active).
With `C[C@@H]1CCCCO[C@@H](CN(C)Cc2ccc(C(=O)O)cc2)[C@@H](C)CN([C@@H](C)CO)C(=O)c2cc(NC(=O)Nc3ccc(C(F)(F)F)cc3)ccc2O1` the CPE inhibition was 21.1% (active).
With `C[C@@H]1CN([C@@H](C)CO)C(=O)c2cc(NC(=O)Nc3ccc(C(F)(F)F)cc3)ccc2O[C@@H](C)CCCCO[C@H]1CN(C)C(=O)c1ccccc1` the CPE inhibition was 25.6% (active).
With `C[C@@H]1CN([C@@H](C)CO)C(=O)c2cc(NC(=O)Nc3ccc(C(F)(F)F)cc3)ccc2O[C@@H]1CN(C)Cc1ccncc1` the CPE inhibition was 31.1% (active).
